According to PubChem BioAssay (NCATS):
Inconclusive results are not listed. Where a call stands in place of a potency, no number is given. The source holds several records for some structures; these can differ, active in one and inactive in another. Active and inactive are the calls of the source. Calls come from the whole dose curve; as a rule, active = well fitted inhibition curve with a large enough effect; inconclusive = small, poorly fitted or top-dose-only effect; inactive = flat fitted curve, though single readings scatter.

target: Glutathione peroxidase 1 (Homo sapiens) (UniProt P07203); assay: Primary qHTS Assay for Inhibitors of Recombinant Selenoprotein Glutathione Peroxidase 1 (GPX1) (AID 1845191); details: recombinant GPX1, GR-coupled NADPH fluorescence, 15 min; series mostly up to 48.8 µM; note: nearly all actives have a fitted effect of over 65% in size
Source text: Assay Provider: Elias S.J. Arner MD PhD.
Department of Medical Biochemistry and Biophysics
Karolinska Institutet, Solna, Stockholm, Sweden
Selenoprotein glutathione peroxidases (GPX), like the ubiquitously expressed GPX1 and the ferroptosis modulator GPX4, enact their antioxidant activities by reducing hydroperoxides using glutathione. […] GPX1 and GPX4 inhibitors have thus shown promise as anti-cancer agents. Existing inhibitors are often promiscuous, or modulate GPX activity only indirectly, so novel direct inhibitors identified through screening against GPX1 and GPX4 could be valuable. Here, we developed optimized glutathione reductase (GR)-coupled GPX assays for the biochemical high-throughput screen (HTS) of almost 12,000 compounds with known mechanisms of action. Initial hits were triaged using a GR counter-screen, assessed for isoform specificity using a separate GPX2 assay, and were assessed for general selenocysteine-targeting activity using a thioredoxin reductase (TXNRD1) assay. With this suite of assays, we identified novel GPX1/GPX2- and GPX4-specific inhibitors and can here present a validated pipeline for future discovery research for selenoprotein-targeting agents.
SEQUENCE No. (e.g., 1, 2, 3, etc.); […] (e.g., Cells, Incubation, Reagent, etc.); VALUE; DESCRIPTION.
1; Reagent 1; 3 uL; GPx1 enzyme or no enzyme control in 1536-well, black, solid Greiner assay plate.
2; Compound; 25 nL; Kalypsis pin tool (Wako USA) equipped with a 1536-well pin head.
3; Incubation; 30 min; room temperature.
4; Reagent 2; 1 uL; 10 nM GPX1, 1 mM GSH, 0.5 mM CHP, 0.5 mM NADPH, 100 nM GR, 0.01% BSA substrate
5; Detection; Fluorescence; ViewLux microplate reader, excitation 340 nm and emission 450 nm.
6; Incubation; 15 min; room temperature.
7; Detection; Fluorescence; ViewLux microplate reader, excitation 340 nm and emission 450 nm.
NOTES (numbers refer to Sequence numbers above)
1. 3 uL of 16.66 nM GPX1 and 0.016% BSA in assay buffer (50 mM Tris-HCl, 2 mM EDTA (pH 7.5), 150 mM NaCl) was added to columns 3-48 of 1536-well assay plates using a BioRAPTR Flying Reagent Dispenser (Let's Go Robotics (LGR), Carlsbad, CA). A no-enzyme control (0.01% BSA in TES assay buffer) was added to columns 1-2.
2. 25 nL of test compounds and DMSO controls were added to each well with a pin tool (Kalypsys).
3. The assay plates were incubated for 30 minutes at room temperature.
4. 1 uL of master mix (500 nM glutathione reductase (GR), 5 mM reduced glutathione (GSH), 2.5 mM NADPH in assay buffer) was added. 1 uL of cumene hydroperoxide (CHP) ([2.5 mM] in 50% EtOH) was then added within 5 minutes to initiate the reaction. Final concentrations were: 10 nM GPX1, 1 mM GSH, 0.5 mM CHP, 0.5 mM NADPH, 100 nM GR, 0.01% BSA.
5. Initial fluorescence readout (t=0) at 340/450 nm was measured using a ViewLux multimodal detector (PerkinElmer, Waltham, MA).
7. Endpoint fluorescence readout (t=15) at 340/450 nm was measured 15 min after room temperature incubation.
Potency is the fitted concentration of half-maximal effect.

Sequence of Glutathione peroxidase 1 (Homo sapiens) (P07203 whole entry, looked up): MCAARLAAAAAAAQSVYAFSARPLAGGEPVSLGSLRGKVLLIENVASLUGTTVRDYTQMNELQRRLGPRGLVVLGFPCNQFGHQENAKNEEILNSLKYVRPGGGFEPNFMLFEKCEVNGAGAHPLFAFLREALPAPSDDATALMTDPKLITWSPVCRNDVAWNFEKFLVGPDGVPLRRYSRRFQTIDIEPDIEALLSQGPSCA

SMILES	Potency
Nc1nccc(-c2ccc3noc(-c4ccc(Cl)cc4)c3c2)n1	inactive
Cc1n[nH]c(C)c1Cc1sc2c(c1C(=O)N1C[C@H](O)CO1)c(=O)n(C)c(=O)n2CC(C)C	inactive
Cc1ccc(NC(=O)c2cccc(C(C)(C)C#N)c2)cc1Nc1ccc2ncn(C)c(=O)c2c1	inactive
Cc1ccccc1C(OCCN(C)C)c1ccccc1 (stereo not given)	inactive
O=C(Nc1ccc(F)c(C(F)(F)F)c1)Nc1nnc(-c2ccncc2)s1	inactive
OC(CN1CCC(Cc2ccc(F)cc2)CC1)c1ccc(Cl)cc1 (stereo not given)	inactive
CCN(CC)CCCC(C)Nc1ccnc2cc(Cl)ccc12 (stereo not given)	inactive
NS(=O)(=O)c1cc2c(cc1Cl)NC=NS2(=O)=O	inactive
O=NN(CCCl)C(=O)NCCCl	inactive
COc1ccc2nc(S(=O)Cc3ncc(C)c(OC)c3C)[nH]c2c1 (stereo not given)	5.08 µM (active) and inactive
CC[C@H](Nc1ncnc2nc[nH]c12)c1nc2cccc(F)c2c(=O)n1-c1ccccc1	inactive
NC(=O)C1CCCc2c1[nH]c1ccc(Cl)cc21 (stereo not given)	inactive
NC(=O)c1ccc(-c2nc(-c3ccc4c(c3)OCCO4)c(-c3ccccn3)[nH]2)cc1	inactive
Cc1cc2c(C(C)C)c(O)c(O)c(C=O)c2c(O)c1-c1c(C)cc2c(C(C)C)c(O)c(O)c(C=O)c2c1O	inactive
Cc1cnc(Nc2ccc(OCCN3CCCC3)cc2)nc1Nc1cccc(S(=O)(=O)NC(C)(C)C)c1	inactive
CCCCNc1cc(C(=O)O)cc(S(N)(=O)=O)c1Oc1ccccc1	inactive
CCN(CC)CCCC(C)Nc1nc(C)cc(Nc2ccc3nc(C)cc(N)c3c2)n1 (stereo not given)	inactive
C[C@]12CCC(=O)C=C1CC[C@@H]1[C@@H]2[C@@H](O)C[C@@]2(C)[C@H]1CC[C@]2(O)C(=O)CO	inactive
COc1ccc([C@@H]2CC(=O)c3c(O)cc(O[C@@H]4O[C@H](CO[C@@H]5O[C@@H](C)[C@H](O)[C@@H](O)[C@@H]5O)[C@@H](O)[C@H](O)[C@@H]4O)cc3O2)cc1O	inactive
Clc1cccc(Cl)c1NC1=NCCN1	inactive

SMILES	Potency
CCCn1c(=O)c2[nH]c(C34CC5CC3C[C@@H](C5)C4)nc2n(CCC)c1=O	inactive
Nc1ncnc2nc(-c3ccc(N4CCOCC4)nc3)cc(-c3cccc(Br)c3)c12	inactive
CN(C)C(=O)c1ccc(S(=O)(=O)c2ccc(NC(=O)[C@@](C)(O)C(F)(F)F)c(Cl)c2)cc1	inactive
NNCCc1ccccc1	inactive
O=C(O)CCc1ccc(NCc2cccc(Oc3ccccc3)c2)cc1	inactive
NC(=O)c1ccc(I)c([N+](=O)[O-])c1	inactive
Cc1cc(SCc2sc(-c3ccc(C(F)(F)F)cc3)nc2C)ccc1OCC(=O)O	20.2 µM (active) and inactive
CCCS(=O)(=O)Nc1ccc(F)c(C(=O)c2c[nH]c3ncc(-c4ccc(Cl)cc4)cc23)c1F	inactive
CCC(C)N(C)C(=O)c1cc2ccccc2c(-c2ccccc2Cl)n1 (stereo not given)	inactive
CNC(=O)c1ccc(C)c(-n2c(C)cc(OCc3ccc(F)cc3F)c(Br)c2=O)c1	inactive
COc1cc2nccc(Oc3ccc(NC(=O)NC4CC4)c(Cl)c3)c2cc1C(N)=O	inactive
CCCc1nc2c(C)cc(-c3nc4ccccc4n3C)cc2n1Cc1ccc(-c2ccccc2C(=O)O)cc1	inactive
CCOC(=O)N1CCC(=C2c3ccc(Cl)cc3CCc3cccnc32)CC1	inactive
Nc1nc2c(ncn2COCCO)c(=O)[nH]1	inactive
O=C(Nc1cccnc1)N1CCC(Cc2cccc(Oc3ccc(C(F)(F)F)cn3)c2)CC1	inactive
Cc1ccc(N(CC2=NCCN2)c2cccc(O)c2)cc1	inactive
CS(=O)(=O)c1cccc(CNc2nc(Nc3ccc4c(c3)CCC(=O)N4)ncc2C(F)(F)F)c1	inactive
COc1ccc(CC2=NN3C([C@@H](CCc4ccccc4)[C@@H](C)O)=NC(C)C3C(=O)N2)cc1OC (stereo not given in full)	inactive
C/C(=C\C(=O)Nc1ccccc1C(=O)O)c1ccc2ccccc2c1	inactive
Cn1cc(-c2ccc3nnc(C(F)(F)c4ccc5ncccc5c4)n3n2)cn1	inactive
